POLB inh: inhibitors of human DNA polymerase beta | P06746 | Pol beta primer extension/strand displacement, fluorescence kinetic | Potency, µM (titrated, usually from 114 µM), hits mostly inhibitors | actives 1.3% (n = 340,000)
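Reaction started by 50 nM substrate onto compound-treated Pol beta (10 nM, 15 min preincubation, room temperature); plates read at 0 min and 10 min. Normalized concentration-effect data fitted by four-parameter Hill equation.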
POLH inh: DNA polymerase eta (human) inhibition | Q9Y253 | recombinant Pol eta, fluorescent DNA replication assay | Potency, µM (titrated, usually from 114 µM), actives largely listed as inhibitors | actives 1.2% (n = 390,000) | AID 588591
Target sequence (Q9Y253 whole entry, looked up): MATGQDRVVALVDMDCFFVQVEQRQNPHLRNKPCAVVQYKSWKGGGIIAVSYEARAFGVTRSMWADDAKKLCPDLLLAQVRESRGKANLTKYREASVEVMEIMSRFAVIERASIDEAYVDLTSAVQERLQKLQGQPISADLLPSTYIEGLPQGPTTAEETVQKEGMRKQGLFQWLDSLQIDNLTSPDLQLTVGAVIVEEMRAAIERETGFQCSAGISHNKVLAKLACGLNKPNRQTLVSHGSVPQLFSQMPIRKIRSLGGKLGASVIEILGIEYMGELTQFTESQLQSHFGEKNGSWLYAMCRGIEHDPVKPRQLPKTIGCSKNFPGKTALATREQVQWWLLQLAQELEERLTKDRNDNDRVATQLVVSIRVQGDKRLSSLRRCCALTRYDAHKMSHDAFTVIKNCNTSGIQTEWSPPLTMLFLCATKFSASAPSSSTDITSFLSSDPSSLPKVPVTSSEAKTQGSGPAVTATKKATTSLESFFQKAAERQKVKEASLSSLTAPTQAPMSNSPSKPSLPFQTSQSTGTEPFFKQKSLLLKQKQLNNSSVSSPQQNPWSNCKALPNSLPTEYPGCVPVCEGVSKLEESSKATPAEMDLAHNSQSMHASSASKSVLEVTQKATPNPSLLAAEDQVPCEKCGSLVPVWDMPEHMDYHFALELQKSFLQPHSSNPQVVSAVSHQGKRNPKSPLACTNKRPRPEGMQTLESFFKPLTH
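Pol eta (10 nM) was preincubated with compounds for 15 min at room temperature, after which fluorescent replication substrate (50 nM final) was added to start the reaction. Fluorescence was read kinetically at 0 and 10 min.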
POLK inh: blocks human DNA polymerase kappa activity | Q9UBT6 | purified Pol kappa, fluorescent DNA synthesis assay, 10 min | Potency, µM (titrated, usually from 107 µM), hits mostly inhibitors | actives 0.53% (n = 400,000)
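Kinetic fluorescence readout at 0 and 10 min followed reaction start with substrate at 50 nM final. Beforehand, enzyme (10 nM Pol kappa) stood 15 min with compound at room temperature; buffer-only wells were negative controls.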
FEN1 inh: human FEN1 inhibition | P39748 | Recombinant FEN1 flap cleavage, fluorescence, 15 min | Potency, µM (doses to about 114 µM), most hits filed as inhibitors | actives 0.35% (n = 390,000); further: nearly all actives have a fitted effect of over 65% in size
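Recombinant FEN1 (10 nM) was preincubated with pin-transferred compounds for 15 min at room temperature, then flap DNA substrate (50 nM final) was added. Plates were read at 0 and 15 min, and normalized concentration–response data were fitted to a four-parameter Hill equation.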
WRN inhibitor: blocks human WRN helicase. Q14191. WRN helicase unwinding, fluorescent forked duplex, kinetic. Potency, µM (doses to about 114 µM), actives largely listed as inhibitors. actives 0.46% (n = 360,000); further: nearly all actives have a fitted effect of over 55% in size
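Kinetic fluorescence helicase assay: unwinding of a quenched forked DNA duplex (100 nM final) with 2 mM ATP final raises red fluorescence (525/598 nm). Compounds sat 15 min at room temperature with 20 nM WRN beforehand.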
Pol iota inh: DNA polymerase iota (human) inhibition | AID 588590 | Potency, µM (titrated, usually from 115 µM), hits mostly inhibitors | actives 1% (n = 390,000) | Q9UNA4 | Pol iota fluorescent replication assay, 10 min
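Pol iota at 10 nM preincubated 15 min with compounds at room temperature; reaction started with fluorescent substrate, 50 nM final. Fluorescence read kinetically at 0 and 10 min; buffer-only wells as negative control.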
Hits are given with their value; ! = not confirmed by another sample; [ ] = remark or other dose. The list is not random: actives were taken first. Their share in the collection is about 2.4%. The call rests on the fitted dose curve; in most records, active means well fitted curve in the direction sought with a large enough effect; inconclusive means small, poorly fitted or top-dose-only effect, or another doubt; inactive means no such curve, though single readings can be large; an effect the other way counts as inactive or inconclusive.

`CC(C)c1nn2c(=O)cc(COC(=O)c3ccccc3NC(=O)c3cccc(Cl)c3)nc2s1` gave POLB inh inactive, POLH inh inactive, POLK inh inactive, FEN1 inh inactive and Pol iota inh inactive.
Cc1ccc(NC(=S)NNc2ccc([N+](=O)[O-])cc2S(=O)(=O)Nc2ccccc2C(=O)O)cc1C was read as POLB inh inconclusive, POLH inh 28.2µM, POLK inh inactive, FEN1 inh inactive, WRN inhibitor inconclusive and Pol iota inh inactive.
`C[C@@](N)(Cc1ccc(O)c(O)c1)C(=O)O` gave POLK inh 3.5µM!.
Screening CN1CCc2c(sc(NC(=O)c3cc4cc([N+](=O)[O-])ccc4s3)c2C(N)=O)C1 returned POLB inh 22µM.
For O=C(Nc1cccc(N=Cc2cc(Cl)cc(Br)c2O)c1)c1ccco1 the results were POLB inh inactive, POLH inh inconclusive, POLK inh inactive, FEN1 inh inactive, WRN inhibitor inconclusive and Pol iota inh inactive.
`CCCCNC(=O)Cn1c(SCc2cccc(C)c2)nc2ccncc21` gave POLK inh inactive, FEN1 inh inactive and Pol iota inh inactive.
Screening COc1ccc(CN(Cc2ccccc2)C(=O)Nc2ccccc2)cc1COc1ccc(NC(C)=O)cc1 returned POLK inh inactive, FEN1 inh inactive and Pol iota inh inactive.
`COc1ccc(C(=O)COC(=O)/C=C/c2ccco2)cc1F` gave POLH inh inconclusive, POLK inh inconclusive, FEN1 inh inactive, WRN inhibitor inactive and Pol iota inh 35µM.
Screening COc1ccc(Br)cc1/C=N/NC(=O)c1cccnc1 returned POLB inh inactive, POLH inh inactive, POLK inh inactive, FEN1 inh inactive, WRN inhibitor inactive and Pol iota inh inactive.
Cc1csc2nc(COc3ccccc3NC(=O)c3ccco3)cc(=O)n12 was read as POLB inh inactive, POLH inh inactive, POLK inh inactive, FEN1 inh inactive and Pol iota inh inactive.
`COC1=C(Nc2ccccc2)C(=O)c2ccccc2C1=O` gave POLB inh inconclusive, POLH inh inactive, POLK inh inactive, FEN1 inh inactive, WRN inhibitor inactive and Pol iota inh 18µM.
For O=C(Nc1ccccc1C(=O)O)/C(=C/c1ccc([N+](=O)[O-])cc1)NC(=O)c1ccc(Br)o1 the results were POLB inh 28.2µM, POLH inh 39.8µM, POLK inh inactive, FEN1 inh inactive, WRN inhibitor inactive[11.6 µM] and Pol iota inh inactive.
For CSc1ccc(/C=C(\C(=O)O)c2ccc(S(=O)(=O)N3CCCCC3)s2)cc1 the results were POLB inh inconclusive, POLH inh inconclusive, POLK inh inactive, FEN1 inh inactive, WRN inhibitor inactive and Pol iota inh inconclusive.
`O=C1OC(c2ccccc2)=N/C1=C\C=C\c1ccco1` gave POLB inh inactive, POLH inh inactive, POLK inh inactive, FEN1 inh inactive, WRN inhibitor inactive and Pol iota inh inconclusive.
Screening CCOc1ccc(CN(C(=O)/C=C/c2ccco2)C2CCS(=O)(=O)C2)cc1 (configuration not stated) returned POLB inh inconclusive, POLH inh inactive, POLK inh inactive, FEN1 inh inactive, WRN inhibitor inactive and Pol iota inh inconclusive.
Screening CCCCNC(=O)COC(=O)c1cc(C)nc2ccccc12 returned POLB inh inactive, POLH inh inactive, POLK inh inactive, FEN1 inh inactive, WRN inhibitor inactive and Pol iota inh inactive.
For CCCCCCCCCCCCCCCCCCCCCCCCCCCCCC the results were POLK inh inactive[12 µM].
Screening CC12CCC(C(N)=O)(c3nc4ccccc4nc31)C2(C)C (configuration not stated) returned POLB inh 89.1µM, POLH inh inactive, POLK inh inactive, FEN1 inh inactive, WRN inhibitor inactive and Pol iota inh inactive.
For CC(=O)NCCNc1ncnc2ccc(-c3ccc4c(c3)OCO4)cc12 the results were POLK inh inactive.
For CC(C)CN(CC(C)C)C1=N/C(=C\c2ccco2)C(=O)N1c1ccccc1 the results were POLB inh 28µM, POLH inh inactive, POLK inh inactive, FEN1 inh inactive, WRN inhibitor inactive and Pol iota inh inconclusive.
CCCCNc1nc(=S)[nH]c2cc(OC)c(OC)cc12 was read as POLB inh 89.1µM, POLH inh inactive, POLK inh inactive, FEN1 inh inactive, WRN inhibitor inactive and Pol iota inh inactive.

From PubChem
